Rows were chosen to be rich in hits. Some 5.8% of all compounds tested hit in one or more screens of this group.
Bst PK mod: Pyruvate Kinase; purified pyruvate kinase, luminescence ATP production; ribose 5-phosphate activator present at AC10; Potency, µM; actives 1.2% (n = 51,000); AID 361, 2006; in the data active = potency below about 11 µM; inconclusive = mostly about 12 µM to 25 µM;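 the screen sought inhibitors and activators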
GBA mod: Glucocerebrosidase; purified enzyme, resorufin glucoside fluorescence (screen aimed at inhibitors), 20 min; Potency, µM; actives 1.1% (n = 48,000); AID 360, 2006; in the data active = potency below about 15 µM; inconclusive = mostly about 16 µM to 33 µM;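 note: the screen sought inhibitors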
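Normal human glucocerebrosidase (0.2 nM final) was assayed with resorufin β-D-glucopyranoside (30 uM final) in 50mM citric acid/KH2PO4, 10mM sodium taurocholate, 0.01% tween-20, pH 5.9. Compounds were titrated; fluorescence (Ex 548, Em 600) read after 20 min at RT.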
FLuc inh: qHTS Assay for Inhibitors of Firefly Luciferase; Luciferin 4-monooxygenase (Photinus pyralis), P08659; purified firefly luciferase, luminescence, 8 min; Potency, µM (top dose mostly 57.1 µM), actives largely listed as inhibitors; actives 2.2% (n = 72,000); note: nearly all actives have a fitted effect of over 40% in size
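Firefly luciferase (PKLight detection mix) with 10 uM ATP in pH 7.2 imidazole buffer (KCl, MgCl2, Tween 20, BSA). Compounds tested across a concentration series (qHTS). Luminescence read after 8 min at ambient temperature.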
HEK293 cAMP cs: qHTS Assay for Agonists of the Thyroid Stimulating Hormone Receptor: Activators of Intracellular cAMP Concentrations in Parental HEK 293; parental HEK293 CNG cAMP sensor, membrane potential fluorescence; Potency, µM (top dose mostly 57.1 µM), actives largely listed as activators; actives 2.5% (n = 73,000); AID 938, 2007; note: nearly all actives have a fitted effect of over 55% in size
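Counterscreen for endogenous-receptor signalling: CNG-channel HEK 293 cells report cAMP rise by membrane depolarization. After 60 min dye equilibration with 100 uM RO 20-1724, compounds incubated 30 min before bottom-read fluorescence at 590 nm.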
TSHR ag: qHTS Assay for Agonists of the Thyroid Stimulating Hormone Receptor; Potency, µM (top dose mostly 57.1 µM), hits mostly activators; Thyrotropin receptor (Homo sapiens), P16473; HEK293-CNG-TSHR cells (CNG channel as cAMP sensor), membrane potential dye, cAMP; actives 0.48% (n = 73,000); active = well fitted activation curve with a large enough effect in the main read-out, with a control signal flat, not every such curve was filed as active; inconclusive = small, poorly fitted or top-dose-only effect, or a change in a side signal; inactive = no such curve, though single readings can be large or run the other way; reference of the percent scale not stated here;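 note: the control signal comes from parental cells without the receptor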
Target sequence (P16473 whole entry, looked up): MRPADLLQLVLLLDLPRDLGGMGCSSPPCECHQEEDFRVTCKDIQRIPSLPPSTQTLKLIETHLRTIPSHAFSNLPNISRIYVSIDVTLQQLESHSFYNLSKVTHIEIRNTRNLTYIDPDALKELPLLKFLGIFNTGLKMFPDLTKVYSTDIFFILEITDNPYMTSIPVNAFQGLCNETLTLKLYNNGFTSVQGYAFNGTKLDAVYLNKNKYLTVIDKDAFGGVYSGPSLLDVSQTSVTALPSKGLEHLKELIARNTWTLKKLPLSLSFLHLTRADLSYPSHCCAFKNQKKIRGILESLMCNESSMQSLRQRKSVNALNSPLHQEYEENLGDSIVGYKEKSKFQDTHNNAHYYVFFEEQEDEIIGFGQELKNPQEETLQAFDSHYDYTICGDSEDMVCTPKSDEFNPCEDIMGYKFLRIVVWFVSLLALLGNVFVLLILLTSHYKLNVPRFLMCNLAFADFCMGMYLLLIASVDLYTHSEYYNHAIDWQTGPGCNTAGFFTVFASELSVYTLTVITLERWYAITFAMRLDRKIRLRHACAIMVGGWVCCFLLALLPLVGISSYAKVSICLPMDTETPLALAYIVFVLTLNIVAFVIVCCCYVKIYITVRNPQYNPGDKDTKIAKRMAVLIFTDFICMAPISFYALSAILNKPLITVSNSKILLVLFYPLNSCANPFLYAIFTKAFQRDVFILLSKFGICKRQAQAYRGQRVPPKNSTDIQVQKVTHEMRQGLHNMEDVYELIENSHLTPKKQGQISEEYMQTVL
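cAMP rise detected as CNG-channel membrane depolarization by fluorescent dye (emission 590 nm), 30 min after compound, following 60 min dye loading containing 100 uM RO 20-1724 at room temperature. Cells: TSHR/CNG HEK 293, with parental CNG HEK 293 as control.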
A number is an active result; n = inactive; u = inconclusive; x = not tested or not shown; ! = not active in a repeat; [ ] = dose if it differs, or a comment. Unless noted, calls come from the whole dose curve; as a rule, active = well fitted curve in the direction sought with a large enough effect; inconclusive = small, poorly fitted or top-dose-only effect, or another doubt; inactive = no such curve, though single readings can be large; an effect the other way counts as inactive or inconclusive.

SMILES	Bst PK mod	GBA mod	FLuc inh	HEK293 cAMP cs	TSHR ag
C1CCC(c2nn3c(-c4n[nH]c5c4CCC5)nnc3s2)CC1	n	n	n	32µM	u
Cc1cc(N2CCOCC2)nc(SCC(=O)c2ccccc2)n1	n	n	n	n	n
O=C(CSc1nnc(SCc2ccc(Cl)cc2)s1)N1CCN(C(=O)c2ccco2)CC1	x	n	4µM	n	x
Cc1cc(NC(=O)c2cc(-c3cccs3)nc3ccccc23)no1	x	x	n	16µM	u
O=C(Nc1ccc(Nc2ccccc2)cc1)c1ccco1	n	3	13µM	n	n
COc1ccc(-n2c(SCc3nnc(-c4ccccc4)o3)nnc2-c2ccccc2)cc1	n	n	n	20µM	u
O=C(O)Cn1c(=O)oc2cc(S(=O)(=O)N3CCOCC3)ccc21	x	x	n	n	n
O=C(c1ccc(C23CC4CC(CC(C4)C2)C3)o1)N1CCOCC1	n	n	n	n	13µM
Cc1nc2ncnn2c(C)c1Cc1ccc(Cl)cc1F	x	x	n	n	25µM
COc1ccc(Cn2c(-c3ccco3)nc3oc4cc(OC)ccc4c(=O)c3c2=O)cc1	n	n	n	n	3.2µM
O=C(Nc1nnc(-c2ccccc2)o1)c1ccc(Cl)cc1	n	n	n	n	n
Cc1ccc(C(c2nnnn2CCc2ccccc2)N2CCSCC2)cc1 (stereo not given)	n	x	n	20µM	u
S=C(c1ccc(-c2cccc(Cl)c2)o1)N1CCOCC1	x	x	13µM	n	n
CNC(=O)[C@@H]1O[C@@H](n2cnc3c(NCc4ccc(N)cc4)ncnc32)[C@@H](O)[C@H]1O	x	x	n	u	u
COc1ccc(NC(=O)C2CCC(=O)N2)cc1 (stereo not given)	x	x	n	n	n
COc1ccc(CNc2ncncc2-c2ccccc2CN(C)C)c(OC)c1	x	x	n[2.29 µM]	n	n
Cc1cc(N2CCCCC2)nc(SCc2ccc(C#N)cc2)n1	n	n	n	32µM	u
CCCC(=O)Nc1ccc(-c2nc3cc(C)c(C)cc3o2)c(O)c1	x	x	n	n	n
O=C(Nc1nc(-c2nc3ccccc3s2)cs1)C1CC1	x	x	5µM	n	n
O=C(O)c1cn(C2CC2)c2cc(N3CCNCC3)c(F)cc2c1=O	x	x	n	n	n
O=C(c1cc(-c2ccccc2)nc2ccccc12)N1CCN(c2ccccn2)CC1	x	n	20µM	n	x
CC(C)C[C@@H](CC(=O)N[C@@H](CCC(=O)O)CC(=O)O)NC(=O)[C@@H]1CCCC[C@H]1NC(=O)C[C@H](CCCN)NC(=O)C[C@H](Cc1c[nH]c2ccccc12)NC(=O)[C@@H]1CCCC[C@H]1N	x	x	x	n	n
Cc1ccc(-n2c(SCC(=O)Nc3ccc4c(c3)OCCO4)nnc2-c2ccco2)cc1	n	n	n	n	25µM
O=C(Nc1ccccc1)N1CCCC2(CCN(C(=O)c3cc(C(F)(F)F)cc(C(F)(F)F)c3)CC2)C1	x	x	n[11.4 µM]	n	25.1µM
O=c1cc(-c2ccccc2)c2ccccc2[nH]1	n	n	n	n	n
SMILES	Bst PK mod	GBA mod	FLuc inh	HEK293 cAMP cs	TSHR ag
CCN1/C(=C/C(=O)c2ccco2)Sc2ccccc21	n	n	25µM	n	n
COc1ccc(NC(=O)c2ccco2)cc1NC(=O)c1c(F)c(F)c(OC)c(F)c1F	n	n	n	n	n
C=C(CO)[C@H]1Cc2c(ccc3c(=O)c4c(oc23)COc2cc(OC)c(OC)cc2-4)O1	x	x	n[11.4 µM]	n	n
COc1ccc(S(=O)(=O)N2CCN(CCO)CC2)cc1-c1nnc2c3ccccc3c(C)nn12	x	x	n	n	n
CCN(CCCNC(=O)C1CCC(=O)N1Cc1ccc(F)cc1)c1cccc(C)c1 (stereo not given)	n	14.9	n	n	n
Nc1nc(-c2ccco2)nc(N2CCCCC2)n1	n	n	n	n	n
CN1CCN(c2ccc(NC(=O)c3ccc4c(c3)OCO4)cc2)CC1	x	n	25µM	n	n
Oc1ccccc1-c1nnc(COc2ccc(Cl)cc2Cl)o1	x	x	13µM	n	n
CSCC[C@@H]1NC(=O)C/C=C\[C@@H](C)COC(=O)[C@H](C)COC1=O	x	x	n[11.4 µM]	n[11.4 µM]	n[11.4 µM]
COc1cccc(C2=CC(c3ccc(C)cc3)n3ncnc3N2)c1 (stereo not given)	x	n	n	16µM	u
N#Cc1cccc(NC(=O)N2CCC3(CC2)CCN(C(=O)c2cnccn2)CC3)c1	x	x	n[11.4 µM]	n	n
COc1ccc2c(-c3cccnc3)cc(=O)[nH]c2c1	n	8.9	n	n	n
CC(=O)O[C@@H]1C(=O)[C@@]2(C)[C@H](O)C[C@H]3OC[C@]3(OC(C)=O)[C@@H]2[C@H](OC(=O)c2ccccc2)[C@@]2(O)C[C@H](OC(=O)[C@@H](O)[C@@H](NC(=O)c3ccccc3)c3ccccc3)C(C)=C1C2(C)C (stereo in doubt)	x	x	n	n	n
O=C(c1cc(-c2ccncc2)nc2ccccc12)N1CCN(c2ccccn2)CC1	n	n	n	n	n
Cc1csc2nc(CSc3nncn3-c3ccccc3)c(Br)n12	x	n	n	n	x
Oc1ccc(-c2nc(-c3ccc(F)cc3)c(-c3ccncc3)[nH]2)cc1	x	x	1.3µM!	n	u
Cc1ccc2cc(C#N)c(NCCNC(=O)C3CC3)nc2c1C	n	n	n	25µM	u
Cc1noc(C)c1-c1nc(NCc2ccccc2)c2ccccc2n1	x	x	n[2.29 µM]	25µM	u
COc1cc(C(=O)Oc2ccccc2N)cc(OC)c1OC	x	x	n	n[11.4 µM]	3.2µM
C[C@H](N)CCCC(C)(C)O	x	x	n	n	n
Cc1cc(C)c(C#N)c(SCC(=O)CC(=O)OC(C)C)n1	n	n	n	25µM	u
Oc1c(Cl)cc(CN(Cc2cc(Cl)c(O)c(Cl)c2)C2CCCCC2)cc1Cl	x	x	n[11.4 µM]	u	u
CN(C)/C=N/c1cnc(C(=O)c2ccc(Cl)cc2)n1C	x	x	13µM	n	n
Cc1cnc(C(=O)Nc2ccc3c(c2)CCC3)cn1	n	n	16µM	n	n
COC(=O)c1c(C)n(-c2ccccc2)c2ccc(O)cc12	n	n	n	n	n
SMILES	Bst PK mod	GBA mod	FLuc inh	HEK293 cAMP cs	TSHR ag
Clc1ccc(-c2nnc(SCc3ccon3)o2)c(Cl)c1	10	n	7.9µM	n	n
CCOc1ccc(-c2nc(-c3ccccc3C)no2)cc1	8	x	2µM	n	n
Cc1cc(C(=O)Nc2ccc3c(c2)OCCO3)c(C)o1	n	n	16µM	n	n
CCc1ccccc1NS(=O)(=O)c1ccc(SC)cc1	x	n	n	n	25µM
CO/N=C\c1ccc(C(=O)N2[C@H](c3ccc(C)cc3)[C@@H](C)CC[C@H]2C(=O)OC)cc1	x	x	n[11.4 µM]	2µM	u
CN=C(N)/N=C(\N)Nc1cc2ccccc2c2ccccc12	x	x	n[11.4 µM]	n[11.4 µM]	n[11.4 µM]
CCCCC#Cc1nc(N)c2ncn([C@@H]3O[C@@H](C(=O)NCC)[C@H](O)[C@@H]3O)c2n1	x	x	n	2µM	u
O=C(C1CCC(C(=O)N2CCc3ccccc32)CC1)N1CCc2ccccc21 (stereo not given)	n	n	n	u	u
Cc1cc(C(=O)CSc2nnc(N)s2)c(C)n1CCc1ccc(Cl)cc1	n	n	n	25µM	u
COc1ccc(-c2nnc(SCc3nnc(-c4ccccc4)o3)n2-c2ccccc2)cc1	x	x	n	n[11.4 µM]	n[11.4 µM]
O=C(Nc1ccc2c(c1)OCO2)c1cncc(Br)c1	n	x	n	x	x
CCOC(=O)c1[nH]c(C)c(C(=O)NC2CCCCCC2)c1C	n	n	n	n	n
COc1c(F)c(F)c(C(=O)Nc2ccc(NC(=O)c3ccco3)cc2)c(F)c1F	n	1.5	n	n	n

Assay outcomes (PubChem BioAssay)
